Measurements published in PubChem BioAssay (NCATS).
Records with an inconclusive call do not appear. Values without a mark were called inactive. Active and inactive are the calls of the source. The call rests on the fitted dose curve; in most records, active means well fitted cell-killing curve with a large enough effect; inconclusive means small, poorly fitted or top-dose-only effect, or effect the other way; inactive means no such curve, though single readings can be large or run the other way.

Test: Quantitative High-Throughput drug screen in 47 multiple myeloma cell lines against the NCATS MIPE library collection: KMS12PE_JCRB cell viability assay (AID 1918972); further: nearly all actives have a fitted effect of over 30% in size
Details: KMS12PE myeloma viability, CellTiter-Glo ATP, 48 h; series mostly up to 45.8 µM; viability: at the top concentration
Description: PI: Beverly A. Mock Ph.D.
Laboratory of Cancer Biology and Genetics,
Center for Cancer Research, National Cancer Institute,
National Institute of Health, Bethesda, Maryland
Drug resistance and disease progression are common in multiple myeloma (MM) patients, underscoring the need for new therapeutic combinations. […] We hypothesized that effective combinations would reduce MYC expression and enhance p16 activity. […] These preclinical data identify potentially useful drug combinations for evaluation in drug-resistant MM and reveal potential mechanisms of combined drug sensitivity.
Described herein is the primary MIPE qHTS used to cherrypick compounds. Validated compounds were then further tested for potential synergistic activiy.
[1] Peat TJ, Gaikwad SM, Dubois W, Gyabaah-Kessie N, Zhang S, Gorjifard S, Phyo Z, Andres M, Hughitt VK, Simpson RM, Miller MA, Girvin AT, Taylor A, Williams D, D'Antonio N, Zhang Y, Rajagopalan A, Flietner E, Wilson K, Zhang X, Shinn P, Klumpp-Thomas C, McKnight C, Itkin Z, Chen L, Kazandijian D, Zhang J, Michalowski AM, Simmons JK, Keats J, Thomas CJ, Mock BA. Drug combinations identified by high-throughput screening promote cell cycle transition and upregulate Smad pathways in myeloma. Cancer Lett. 2023 Aug 1;568:216284. doi: 10.1016/j.canlet.2023.216284. Epub 2023 Jun 24. PMID: 37356470; PMCID: PMC10408729.
SEQUENCE No. (e.g., 1, 2, 3, etc.); […] (e.g., Cells, Incubation, Reagent, etc.); VALUE and DESCRIPTION.
1; Cells; 5 uL; white, solid bottom 1536-well Greiner assay plate.
2; Compounds; 23 nL; Kalypsis pin tool (Wako USA) equipped with a 1536-well pin head to transfer to the assay plates.
3; Incubation; 48 hours; 37C incubation.
4; Reagent;5uL; CellTiter Glo (Promega).
5; Detector; 425V; Luminescence; Viewlux PerkinElmer.
NOTES (numbers refer to Sequence numbers above)
1. The cell-based screening methods employed in this study were like those previously published. Briefly, the corresponding myeloma cell lines were screened in 1,536-well plates with 500 cells, 5-uL per well for inhibition of cell viability (assessed by measuring ATP levels with CellTiterGlo).
2. NCATS MIPE 4.0 library of approved and investigational drugs were added using the Kalypsis pin tool. Wells treated with DMSO only for 100% viability and media only wells for 0% viability were used as controls.
3. The assay plates were covered and incubated for 48 hours in a 37C, 5% CO2 incubator with controlled humidity.
4. After 48 hours, CellTilter-GloTM luminescent substrate mix (Promega) reagent was added to the assay plate and plates we incubated for 5 min at room temperature.
5. Signal was measured as median relative luminescence units on a ViewLux (PerkinElmer) multiplate reader.
[1] Heske CM, Davis MI, Baumgart JT, Wilson K, Gormally MV, Chen L, Zhang X, Ceribelli M, Duveau DY, Guha R, Ferrer M, Arnaldez FI, Ji J, Tran HL, Zhang Y, Mendoza A, Helman LJ, Thomas CJ. Matrix Screen Identifies Synergistic Combination of PARP Inhibitors and Nicotinamide Phosphoribosyltransferase (NAMPT) Inhibitors in Ewing Sarcoma. Clin Cancer Res. 2017 Dec 1;23(23):7301-7311. doi: 10.1158/1078-0432.CCR-17-1121. Epub 2017 Sep 12. PMID: 28899971; PMCID: PMC6636827.
Potency means the concentration at half of the fitted maximal effect.

| Structure (SMILES) | Potency | viability [%] |
| --- | --- | --- |
| CC1(N2CCC(n3c([C@@H]4CCCNC4)nc4ccccc43)CC2)CCCCCCC1 | 7.43 µM (active) |  |
| C=C[C@@H]1CN2CCC1C[C@@H]2[C@@H](O)c1ccnc2ccccc12 (stereo not given in full) | 7.43 µM (active) |  |
| CC[C@@H](C(N)=O)N1CCCC1=O |  | 129 |
| CC(C)(O)C=CC(=O)[C@](C)(O)[C@H]1[C@H](O)C[C@]2(C)[C@@H]3CC=C4[C@@H](C=C(O)C(=O)C4(C)C)[C@]3(C)C(=O)C[C@@]12C | 0.0418 µM (active) |  |
| O=c1[nH]c2ccccc2n1C1CCN(Cc2ccc(-c3[nH]c4cc5ncnc5cc4nc3-c3ccccc3)cc2)CC1 | 10.5 µM (active) |  |
| N#C[C@H](O[C@@H]1O[C@H](CO[C@@H]2O[C@H](CO)[C@H](O)[C@H](O)[C@H]2O)[C@H](O)[C@H](O)[C@H]1O)c1ccccc1 | 7.43 µM (active) |  |
| C[C@@H]1[C@H](O)[C@@H](C)C=CC=CCCC=CC=CC=CC=C[C@H](O[C@H]2O[C@@H](C)[C@H](O)[C@@H](N)[C@@H]2O)CC2O[C@](O)(C[C@@H](O)[C@H](O)CC[C@@H](O)C[C@@H](O)C[C@@H](O)CC(=O)O[C@H]1C)C[C@H](O)[C@H]2C(=O)O |  | 133 |
| O=S(=O)(CC1CS1)c1ccc(Oc2ccccc2)cc1 (stereo not given) | 3.72 µM (active) |  |
| COc1ccc(C(=O)c2c(C)n(CCN3CCOCC3)c3cc(I)ccc23)cc1 | 20.9 µM (active) |  |
| CCN1CCN(C(=O)Cc2ccc(Nc3ncc(F)c(Nc4ccc(C(=O)Nc5ccccc5Cl)cc4)n3)cc2)CC1 | 1.05 µM (active) |  |
| O=C1C=CC[C@@H]2[C@H]3CCCN4CCC[C@@H](CN12)[C@@H]34 |  | 131 |
| CC(N[C@H]1C[C@H]1c1ccccc1)c1ccc2c(c1)OCCO2 (stereo not given in full) |  | 111 |
| CC1=C(O)C(=O)C=C2C1=CC=C1[C@@]2(C)CC[C@@]2(C)[C@@H]3C[C@](C)(C(=O)O)CC[C@]3(C)CC[C@]12C | 1.05 µM (active) |  |
| C[C@H]([C@H](O)CCC(C)(C)O)[C@H]1CC[C@@]2(O)C3=CC(=O)[C@@H]4C[C@@H](O)[C@@H](O)C[C@]4(C)[C@@H]3CC[C@]12C |  | 108 |
| CCNC(=O)CC1N=C(c2ccc(Cl)cc2)c2cc(OC)ccc2-n2c(C)nnc21 (stereo not given) | 13.2 µM (active) |  |
| Cc1ccccc1-n1c(Cn2ncc3c(N)ncnc32)nc2cccc(C)c2c1=O | 0.148 µM (active) |  |
| Cc1ccccc1-n1c(Cn2cnc3c(N)ncnc32)nc2cccc(C)c2c1=O | 0.264 µM (active) |  |
| CSCC[C@@H](NC(=O)[C@@H](Cc1ccccc1)NC(=O)CNC(=O)CNC(=O)[C@@H](N)Cc1ccc(O)cc1)C(=O)O |  | 137 |
| CCOC(=O)c1c(C(C#N)=CN)c2ccc(Cl)c(Cl)c2n1C |  | 86.8 |
| O=C(Nc1ccncc1)C(=O)c1cn(Cc2ccc(Cl)cc2)c2ccccc12 | 0.0209 µM (active) |  |

| Structure (SMILES) | Potency | viability [%] |
| --- | --- | --- |
| COc1ccc(CC2NCCc3cc(OC)c(OC)cc32)cc1OC (stereo not given) |  | 86 |
| COc1ccc2c(c1)[C@]13CCCCC1C(C2)N(C)CC3 (stereo not given in full) |  | 87.8 |
| O=C(N[C@@H](COc1ccc2[nH]c(=O)[nH]c2c1)c1ccccc1)c1cccn(Cc2ccc(F)c(F)c2)c1=O | 18.7 µM (active) |  |
| C#CC1(O)CCC2C3CCC4=CC(=O)CCC4(C)C3CCC21C (stereo not given) |  | 92.8 |
| COC[C@H]1OC(=O)c2coc3c2[C@@]1(C)C1=C(C3=O)[C@@H]2CC[C@H](O)[C@@]2(C)C[C@@H]1OC(C)=O | 6.62 µM (active) |  |
| CC[C@@]1(O)C(=O)OCc2c1cc1n(c2=O)Cc2cc3ccccc3nc2-1 | 0.132 µM (active) |  |
| CN(C)NC(=O)CCC(=O)O |  | 104 |
| C[C@@H]1CC[C@H]2[C@@H](C)C(=O)O[C@@H]3O[C@@]4(C)CC[C@H]1[C@]32OO4 |  | 106 |
| NC1=NC(=O)N2CC12 (stereo not given) | 10.5 µM (active) |  |
| C=C[C@@H]1CN2CCC1C[C@H]2[C@H](O)c1ccnc2ccccc12 (stereo not given in full) | 6.62 µM (active) |  |
| COc1ccc2c(c1)CN(C)CC2c1ccc(Cl)c(Cl)c1 (stereo not given) | 23.5 µM (active) |  |
| CCOC(=O)Nc1ccc(NCc2ccc(F)cc2)cc1N | 3.32 µM (active) |  |
| CCc1c(C(=O)C(N)=O)c2c(OCC(=O)O)cccc2n1Cc1ccccc1 |  | 122 |
| c1ccc2c(CN3CCNCC3)cccc2c1 |  | 85.6 |
| CC[C@@H]1[C@@H](C)O[C@@](O)([C@@H](C)[C@H](O)[C@H](C)[C@H]2OC(=O)C=CC=C[C@@H](C)[C@@H]([C@@H](C)[C@@H](O)[C@H](C)[C@@]3(O)C[C@H](O[C@H]4C[C@H](O)[C@H](O)[C@H](C)O4)[C@H](CC)[C@@H](C)O3)OC(=O)C=CC=C[C@@H]2C)C[C@H]1O[C@H]1C[C@H](O)[C@H](O)[C@H](C)O1 | 0.372 µM (active) |  |
| COC(=O)[C@@H](N)CCCN=C(N)N[N+](=O)[O-] |  | 138 |
| CCN1C[C@]2(OC(=O)c3ccccc3NC(C)=O)CC[C@H](OC)[C@@]34[C@H]5CC6[C@@H](OC)C[C@](O)(C(C[C@@H]23)[C@@H]14)[C@@]5(O)[C@@H]6OC |  | 106 |
| CCCN1CCO[C@@H]2c3cc(O)ccc3OC[C@@H]21 |  | 115 |
| COc1cc([C@@H]2c3cc4c(cc3[C@@H](O)C3COC(=O)C32)OCO4)cc(OC)c1O (stereo not given in full) | 0.0372 µM (active) |  |
| C[C@@H]1O[C@@H](O[C@@H]2C=C3CC[C@@H]4[C@@H](CC[C@]5(C)[C@H](c6ccc(=O)oc6)CC[C@@]45O)[C@@]3(C)CC2)[C@H](O)[C@H](O)[C@H]1O | 0.0074 µM (active) |  |
